Screen size: about 310,000 compounds; about 11,000 (3.5%) were called active. About 8% were inconclusive and are not listed. Calls come from the whole dose curve; as a rule, active = well fitted inhibition curve with a large enough effect; inconclusive = small, poorly fitted or top-dose-only effect, or effect the other way; inactive = flat fitted curve, though single readings scatter. What follows is part of a selection rich in actives, with near analogues and random picks from the rest. Entries that show only a call come without a potency.
Assay: VP16 counterscreen qHTS for inhibitors of ROR gamma transcriptional activity;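 note: Gal4-VP16 expression switched on by copper sulfate through the metallothionein promoter; nearly all actives have a fitted effect of over 50% in size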
Conditions: Drosophila S2 Gal4-VP16 UAS-luciferase, luminescence, 20 h; series mostly up to 53.6 µM
Potency is the fitted concentration of half-maximal effect.

| Structure (SMILES) | Potency | activity, negative = inhibition |
| --- | --- | --- |
| O=S(=O)(/C=C/c1ccccc1)N1CCNCC1 | inactive |  |
| O=c1[nH]cnc2c1c(-c1ccccc1)cn2-c1ccc(F)cc1 | inactive |  |
| O=C(CN1CCN(Cc2ccccc2)CC1)Nc1ccc(F)c(F)c1 | inactive |  |
| O=C(NCCOc1ccccc1)c1ccccc1 | inactive |  |
| Cc1cccc(C(=O)c2cccc(C)c2)c1 | inactive |  |
| CCCc1cc(=O)oc2cc(OCC(=O)Nc3ccc(CN4CCOCC4)cc3)c(Cl)cc12 | inactive |  |
| COc1ccccc1-c1nnc(SCC(=O)Nc2ccccc2)o1 | inactive |  |
| CCN(CC)c1ccc(C(=O)Nn2c(C)nc3ccccc3c2=O)cc1 | inactive |  |
| CCc1ccc(C(=O)NC(=S)Nc2ccccc2N2CCOCC2)cc1 | 3.16 µM (active) |  |
| Cn1cccc1/C=N/NC(=O)c1ccc(OC(F)(F)C(F)F)cc1 | 5.62 µM (active) |  |
| CN(C)CCCn1c(=O)n(Cc2ccccc2)c(=O)c2c3c(sc21)CCCCC3 | inactive |  |
| CC(=O)N1CCCc2cc(S(=O)(=O)N3CCCC(C(=O)NCc4ccc(Cl)cc4)C3)ccc21 (centres undefined) | inactive |  |
| COC(=O)C1(CCSC)NC(c2ccc(OC)cc2OC)C2C(=O)N(c3cccc(C(C)=O)c3)C(=O)C21 (centres undefined) | inactive |  |
| CC(C)c1ccc(NC(=O)[C@@H](NC(=O)N2CC(=O)Nc3ccccc32)C(C)C)cc1 | inactive |  |
| Cc1nn(CC(=O)NCc2ccccn2)c(C)c1[N+](=O)[O-] | inactive |  |
| O=C(N/N=C/c1ccccc1O)C1CCCC1 | 0.562 µM (active) |  |
| CCC1(CC)NC(=O)N(Cc2nc3ccccc3s2)C1=O | 3.55 µM (active) |  |
| CCCOc1ccc(C(=O)NCCc2ccccc2)cc1 | 14.1 µM (active) |  |
| COc1ccc(C(=O)Cc2cnn(-c3ccccc3)c2)c(O)c1 | inactive |  |
| Cc1nc(Cl)cc(N/N=C/c2ccccc2)n1 | inactive |  |
| COc1cccc(NC(=S)NCc2ccccn2)c1 | inactive |  |
| COc1ccc(N2C(=O)C(Cc3ccccc3)NC2=S)cc1 (centres undefined) | inactive |  |
| Cc1ccc(C(=O)NCCNC(=O)c2cnccn2)cc1 | inactive |  |

| Structure (SMILES) | Potency | activity, negative = inhibition |
| --- | --- | --- |
| CCOC(=O)c1ccc(NC(=O)Cn2cnc3cc(C)c(C)cc32)cc1 | 7.08 µM (active) |  |
| COC(=O)[C@H](Cc1ccccc1)NC(=O)Nc1ccc(OC)cc1 | inactive |  |
| Cc1cc(O)ccc1-c1cnc2ccccc2n1 | inactive |  |
| COC(=O)CSc1nccc(-c2cccs2)n1 | inactive |  |
| CN1c2ccc([N+](=O)[O-])cc2C(C)(C)C12C=Cc1cc(C(=O)O)ccc1O2 (centres undefined) | inactive |  |
| COc1ccc(CNc2nccs2)cc1 | inactive |  |
| O=C(Nc1cccc(Cl)c1N1CCOCC1)c1cccnc1 | inactive |  |
| Cc1cccnc1CC(C)NC(=O)c1cc(COc2cncc(Cl)c2)on1 (centres undefined) | inactive |  |
| CCc1cccc(NC(=S)N(CCN(C)C)C2CCN(C(C)C)CC2)c1 | inactive |  |
| COc1cc(NC(=S)NCCSc2ccc(C)cc2)cc(OC)c1 | 6.31 µM (active) |  |
| CCCn1c2ccccc2c2cnn(CC(=O)NCCCN3CCCCC3CC)c(=O)c21 (centres undefined) | inactive |  |
| O=C(CSc1cccc2cccnc12)N/N=C/c1cccnc1 | 20 µM (active) |  |
| O=C(Nc1ccn(Cc2ccccc2)n1)c1n[nH]c([N+](=O)[O-])c1Cl | 11.2 µM (active) |  |
| COc1cc(/C=N/NC(=O)c2ccccc2)ccc1OS(=O)(=O)c1ccccc1 | inactive |  |
| Cc1cc(C(=O)N/N=C/c2ccccn2)c2ccccc2n1 | inactive |  |
| Cc1cc(Nc2ccc(Cl)cc2)nc(N2CCOCC2)n1 | inactive |  |
| CCn1c(=O)c2ccccc2n(CC(=O)N2CCCc3ccccc32)c1=O | inactive |  |
| Cc1ccc(Cn2c(NC(=O)c3ccco3)nc3ccccc32)cc1 | 1.58 µM (active) |  |
| CCCc1nnc(SCC(=O)Nc2ccc(C(=O)OCC)cc2)o1 | inactive |  |
| Cc1cc(NC(=O)c2ccco2)c(=O)n(Cc2c(F)cccc2Cl)c1 | inactive |  |
| COc1ccc(-c2oc3ncnc(NCCCO)c3c2-c2ccc(OC)cc2)cc1 | inactive |  |
| O=C(CCCn1c(=O)[nH]c2cc(Cl)ccc2c1=O)NCCN1CCN(c2ccccc2)CC1 | inactive |  |
| CN(c1ccccc1)S(=O)(=O)c1ccc(Cl)c(C(=O)OCC(N)=O)c1 | inactive |  |

| Structure (SMILES) | Potency | activity, negative = inhibition |
| --- | --- | --- |
| Cc1ccc(/C=N/NC(=O)CSc2ccccn2)o1 | inactive |  |
| Cc1cccc(C(=O)Nc2nnc(Cc3c[nH]c4ccccc34)s2)c1 | inactive |  |
| CN(C)CCn1c(=S)[nH]c2ccc(Cl)cc2c1=O | inactive |  |
| COCCNC(=O)COc1ccc(N(C)S(=O)(=O)c2ccc3ccccc3c2)cc1 | inactive |  |
| COc1cc(/C=N/N2CCN(c3ccccc3)CC2)ccc1OC(C)=O | inactive |  |
| CC(=O)Nc1ccc(NC(=O)[C@@H](NC(=O)c2cccc(C)c2)C(C)C)cc1 | inactive |  |
| CCOC(=O)CCNC(=O)N1CCCC(C(=O)c2ccccc2SC)C1 (centres undefined) | inactive |  |
| Cc1ccccc1CNC(=O)CCC(=O)N1Cc2ccccc2Oc2ncccc21 | inactive |  |
| O=C1C2C(c3ccccc3)CC=CC2C(c2ccoc2)N1Cc1ccccc1 (centres undefined) | inactive |  |
| O=C(C1CC1)N1N=C(c2ccc(Br)cc2)CC1(O)C(F)(F)F (centres undefined) | inactive |  |
| COc1cc2c(cc1OC)CN(CC(=O)Nc1ccc(F)cc1)CC2 | inactive |  |
| CCn1c(NCCc2ccc(OC)c(OC)c2)nc2c1c(=O)n(C)c(=O)n2C | inactive |  |
| C=C(C(C)=O)C(O)c1cccs1 (centres undefined) | inactive |  |
| CCOC(=O)c1c(NC(=S)Nc2ccccc2C)sc2c1CCC2 | 5.62 µM (active) |  |
| CC(C)CCn1c(=O)c2c(nc3n2CCCN3Cc2ccccc2)n(C)c1=O | inactive |  |
| CC(=O)c1ccc(N2CCN(CC(=O)Nc3ccccc3N3CCOCC3)CC2)cc1 |  | -11.4% [at 10 µM] (inactive) |
| CCSc1nsc(NC(=O)Nc2ccccc2OC)n1 | inactive |  |
| Cc1cnc(C(=O)Oc2cccc(Cl)c2Cl)cn1 | inactive |  |
| CCCOc1ccc(-c2c(C(=O)N/N=C/c3ccco3)nnn2-c2nonc2N)cc1 | 15.8 µM (active) |  |
| CCOC(=O)N1CCN(C(=O)c2ccc3c(=O)n(CCc4ccc(OC)c(OC)c4)c(=O)[nH]c3c2)CC1 | inactive |  |
| C=C1C(=O)C23C(O)C1CCC2[C@]12COC3(O)C(O)C1C(C)(C)CC[C@H]2O (some centres undefined) | 2.51 µM (active) |  |
| CCOc1ccc(S(=O)(=O)Nc2ccc(S(=O)(=O)Nc3cc(OC)ccc3OC)cc2)cc1 | inactive |  |
| CCOC(=O)C1=C(c2ccc(OC)cc2)C(=O)c2ccccc2C1=O | 4.47 µM (active) |  |
